# Unmarked numbers belong to inactive results. Results filed as inconclusive are left out. A call without a number means that no potency is given here. Active and inactive are the calls of the source. The call rests on the fitted dose curve; in most records, active means well fitted curve in the direction sought with a large enough effect in the repeat runs; inconclusive means weak or mixed curves; inactive means no such curve, though single readings can be large; an effect the other way counts as inactive or inconclusive.
# Legend:
# [1] = Human pregnane X receptor (PXR) small molecule agonists, qHTS cell viability counter screen (AID 1346977); further: nearly all actives have a fitted effect of over 50% in size
# Outline: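 Tox21 qHTS format; PXR-Luc HepG2, 2,000/well, charcoal-stripped FBS 5%. Cpd exposure 24hr. Read: CellTiter-Fluor fluorescence, multiplexed with luciferase.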
# [2] = Caspase-3/7 induction in HepG2 cells by small molecules, qHTS assay (AID 1346978); further: nearly all actives have a fitted effect of over 15% in size
# Outline: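 Wild-type HepG2 cells (2,000/well) were settled 5 h at 37 C, 5% CO2, then exposed to compounds in DMSO for 17 h. Caspase-3/7 activity was read by luminescence 30 min after adding Caspase-Glo 3/7 reagent at room temperature.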
# [3] = Caspase-3/7 induction in CHO-K1 cells by small molecules, qHTS cell viability counter screen (AID 1346979); further: nearly all actives have a fitted effect of over 35% in size
# Outline: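 CellTiter-Fluor viability check, qHTS format: wild-type CHO-K1, 16hr compound treatment, 1hr reagent incubation, fluorescence read.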
# [4] = Caspase-3/7 induction in CHO-K1 cells by small molecules, qHTS assay (AID 1346980); further: nearly all actives have a fitted effect of over 15% in size
# Outline: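 Wild-type cells were seeded at 1,500 per well and settled 5 hr at 37 C, 5% CO2, then exposed to DMSO-dissolved compounds for 17 hr. Caspase-Glo 3/7 reagent was added, and luminescence was read after 30min at room temperature.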
# [5] = Caspase-3/7 induction in HepG2 cells by small molecules, qHTS cell viability counter screen (AID 1346981); further: series mostly up to about 92 µM; nearly all actives have a fitted effect of over 30% in size
# Outline: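 After a 5-hr attachment period at 37 C and 5% CO2, wild-type HepG2 cells received compounds in DMSO. Sixteen hours later CellTiter-Fluor was dispensed and the fluorescent signal quantified after a further hour.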
# [6] = target: Nuclear receptor subfamily 1 group I member 2 (Homo sapiens) (UniProt O75469); test: Human pregnane X receptor (PXR) small molecule agonists, qHTS assay (AID 1346982); further: nearly all actives have a fitted effect of over 35% in size; further: potency means the concentration at half of the fitted maximal effect
# Outline: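 Tox21 qHTS; PXR-Luc HepG2; compounds pinned from DMSO; 24 hr, 37 C; ONE-Glo luciferase detection, 30 min room temperature.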
# [7] = target: Cytochrome P450 2C9 (Homo sapiens) (UniProt P11712); test: Cytochrome P450 Family 2 Subfamily C Member 9 (CYP2C9) small molecule antagonists: luciferase reporter qHTS assay (AID 1671198); further: nearly all actives have a fitted effect of over 50% in size; further: potency means the concentration at half of the fitted maximal effect; on activity change, negative = inhibition: series mostly up to about 120 µM
# Outline: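 CYP2C9 activity was measured with a P450-Glo proluciferin substrate. Enzyme–substrate mix was held with compound for 10 min at room temperature, then NADPH regeneration solution was added for 1 h at 37C. Luciferin product was read as luminescence.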
# [8] = target: Cytochrome P450 1A2 (Homo sapiens) (UniProt P05177); test: Cytochrome P450 Family 1 Subfamily A Member 2 (CYP1A2) small molecule antagonists: luciferase reporter qHTS assay (AID 1671199); further: nearly all actives have a fitted effect of over 50% in size; further: potency means the concentration at half of the fitted maximal effect; on activity change, negative = inhibition: series mostly up to about 120 µM
# Outline: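 Room-temperature CYP1A2 reaction with proluciferin substrate: compounds added from DMSO, 10 min preincubation, NADPH regeneration for 1 h. Luciferin detection reagent then added; luminescence recorded as RLU.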
# [9] = target: Voltage-gated inwardly rectifying potassium channel KCNH2 (Homo sapiens) (UniProt Q12809); test: Human Ether-a-go-go-Related Gene (hERG) channel small molecule antagonists: fluorescence cell-based qHTS assay (AID 1671200);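 further: hERG-expressing U2OS cells given a thallium stimulus after FluxOR II dye loading; series mostly up to about 77 µM; nearly all actives have a fitted effect of over 50% in size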
# Outline: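 Kinetic two-minute fluorescence traces, sampled at 1 s, were collected following thallium stimulus of U2OS cells (1000 per well) that had been cultured overnight at 37 C and loaded with FluxOR II.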
# [10] = target: Cytochrome P450 3A4 (Homo sapiens) (UniProt P08684); test: Cytochrome P450 Family 3 Subfamily A Member 4 (CYP3A4) small molecule antagonists: luciferase reporter qHTS assay (AID 1671201); further: nearly all actives have a fitted effect of over 50% in size; further: potency means the concentration at half of the fitted maximal effect; on activity change, negative = inhibition: series mostly up to about 120 µM
# Outline: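 Proluciferin-to-luciferin conversion by CYP3A4, NADPH-regenerated, 1 h RT; luminescence read as RLU. Ketoconazole as control.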
# [11] = target: Cytochrome P450 2C19 (Homo sapiens) (UniProt P33261); test: Cytochrome P450 Family 2 Subfamily C Member 19 (CYP2C19) small molecule antagonists: luciferase reporter qHTS assay (AID 1671197); further: nearly all actives have a fitted effect of over 65% in size; further: potency means the concentration at half of the fitted maximal effect; on activity change, negative = inhibition: series mostly up to about 120 µM
# Outline: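 Inhibition of CYP2C19 was scored from loss of luminescence in a P450-Glo proluciferin substrate assay, NADPH-started and run 1 h at 37C, with ketoconazole as positive control.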
# [12] = target: Nuclear receptor subfamily 1 group I member 2 (Rattus norvegicus) (UniProt Q9R1A7); test: Rat pregnane X receptor (rPXR) activation by small molecules, qHTS assay (AID 1346983); conditions: rPXR luciferase reporter cells, One-Glo luminescence, 24 h; max activation: hits give high values; further: nearly all actives have a fitted effect of over 20% in size
# Outline: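 Cell-based rPXR luciferase reporter assay, 2,000 cells per well, rested 5hr at 37 C before compound addition in DMSO, then 24 hr at 37 C. One-Glo reagent was added and luminescence read after 30 min at room temperature.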
# [13] = target: Nuclear receptor subfamily 1 group I member 2 (Homo sapiens) (UniProt O75469); test: CYP3A4 induction through human pregnane X receptor (PXR) by small molecules, qHTS assay (AID 1346984); further: nearly all actives have a fitted effect of over 40% in size
# Outline: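 Cells (DPX-2; HepG2 with PXR element plus CYP3A4-promoter luciferase) settled 5hr, then were treated 24hr at 37C. A 3hr, 3uM-final Luciferin-IPA step preceded luminescence measurement with One-Glo.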
# Chain of Cytochrome P450 2C9 (Homo sapiens) (P11712 whole entry, looked up): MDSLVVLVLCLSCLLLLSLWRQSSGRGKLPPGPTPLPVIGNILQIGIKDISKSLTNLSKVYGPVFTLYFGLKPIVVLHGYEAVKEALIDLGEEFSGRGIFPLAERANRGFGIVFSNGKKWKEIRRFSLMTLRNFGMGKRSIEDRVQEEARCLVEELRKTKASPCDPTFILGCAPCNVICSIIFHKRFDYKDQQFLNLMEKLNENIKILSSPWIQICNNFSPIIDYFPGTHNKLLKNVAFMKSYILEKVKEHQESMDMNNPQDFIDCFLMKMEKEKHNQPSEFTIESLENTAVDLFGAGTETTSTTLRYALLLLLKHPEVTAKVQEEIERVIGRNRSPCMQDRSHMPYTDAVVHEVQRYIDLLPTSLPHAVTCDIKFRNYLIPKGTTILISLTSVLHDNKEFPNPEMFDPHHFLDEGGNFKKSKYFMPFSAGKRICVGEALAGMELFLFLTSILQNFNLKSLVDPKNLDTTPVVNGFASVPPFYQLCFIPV
# Chain of Cytochrome P450 1A2 (Homo sapiens) (P05177 whole entry, looked up): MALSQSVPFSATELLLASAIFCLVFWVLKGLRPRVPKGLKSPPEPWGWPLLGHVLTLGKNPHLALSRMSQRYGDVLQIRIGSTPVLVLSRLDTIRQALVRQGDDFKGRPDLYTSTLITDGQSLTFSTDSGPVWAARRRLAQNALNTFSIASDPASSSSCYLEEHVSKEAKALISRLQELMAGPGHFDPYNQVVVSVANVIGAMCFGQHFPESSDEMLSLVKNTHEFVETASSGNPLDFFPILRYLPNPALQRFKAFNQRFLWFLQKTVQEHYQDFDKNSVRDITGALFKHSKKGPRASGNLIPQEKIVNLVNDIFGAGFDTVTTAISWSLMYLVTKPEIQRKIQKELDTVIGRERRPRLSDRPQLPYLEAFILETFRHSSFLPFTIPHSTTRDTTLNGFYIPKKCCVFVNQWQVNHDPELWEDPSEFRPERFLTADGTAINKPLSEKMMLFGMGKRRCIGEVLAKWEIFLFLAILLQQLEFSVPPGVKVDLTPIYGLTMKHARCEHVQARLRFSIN
# Chain of Nuclear receptor subfamily 1 group I member 2 (Homo sapiens) (O75469 whole entry, looked up): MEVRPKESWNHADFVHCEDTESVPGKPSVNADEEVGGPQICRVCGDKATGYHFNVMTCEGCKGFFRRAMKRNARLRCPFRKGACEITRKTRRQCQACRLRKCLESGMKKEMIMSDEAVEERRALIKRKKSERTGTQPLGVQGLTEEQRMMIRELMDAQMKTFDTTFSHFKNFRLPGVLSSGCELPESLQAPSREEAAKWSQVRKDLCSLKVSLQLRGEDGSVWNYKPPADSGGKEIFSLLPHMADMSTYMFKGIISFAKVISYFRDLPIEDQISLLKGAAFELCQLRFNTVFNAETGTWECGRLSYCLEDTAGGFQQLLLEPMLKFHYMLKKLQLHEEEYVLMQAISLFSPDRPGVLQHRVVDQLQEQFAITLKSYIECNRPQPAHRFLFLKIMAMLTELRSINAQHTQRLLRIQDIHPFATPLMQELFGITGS
# Chain of Nuclear receptor subfamily 1 group I member 2 (Rattus norvegicus) (Q9R1A7 whole entry, looked up): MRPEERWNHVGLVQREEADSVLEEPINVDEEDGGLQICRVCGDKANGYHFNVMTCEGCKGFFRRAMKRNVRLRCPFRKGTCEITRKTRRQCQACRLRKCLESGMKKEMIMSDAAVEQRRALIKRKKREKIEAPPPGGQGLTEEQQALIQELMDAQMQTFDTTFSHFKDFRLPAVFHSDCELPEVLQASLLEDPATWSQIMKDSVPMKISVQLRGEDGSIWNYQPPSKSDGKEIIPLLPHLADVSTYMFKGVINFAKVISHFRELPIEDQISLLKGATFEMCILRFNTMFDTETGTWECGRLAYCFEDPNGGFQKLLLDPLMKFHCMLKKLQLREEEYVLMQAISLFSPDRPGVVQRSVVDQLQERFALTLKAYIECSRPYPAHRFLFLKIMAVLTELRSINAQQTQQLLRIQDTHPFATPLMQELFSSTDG
# Chain of Cytochrome P450 2C19 (Homo sapiens) (P33261 whole entry, looked up): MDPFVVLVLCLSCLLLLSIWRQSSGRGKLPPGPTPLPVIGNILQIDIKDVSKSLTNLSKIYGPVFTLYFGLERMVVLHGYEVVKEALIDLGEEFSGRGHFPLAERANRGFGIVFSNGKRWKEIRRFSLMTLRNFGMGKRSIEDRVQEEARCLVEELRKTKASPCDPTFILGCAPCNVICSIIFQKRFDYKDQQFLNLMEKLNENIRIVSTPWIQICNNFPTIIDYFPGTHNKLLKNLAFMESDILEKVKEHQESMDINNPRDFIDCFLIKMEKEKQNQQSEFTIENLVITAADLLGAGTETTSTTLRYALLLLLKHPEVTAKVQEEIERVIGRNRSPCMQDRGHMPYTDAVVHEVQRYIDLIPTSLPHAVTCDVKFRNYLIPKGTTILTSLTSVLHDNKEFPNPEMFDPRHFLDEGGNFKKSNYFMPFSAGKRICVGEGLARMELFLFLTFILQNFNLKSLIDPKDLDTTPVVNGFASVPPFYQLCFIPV
# Chain of Voltage-gated inwardly rectifying potassium channel KCNH2 (Homo sapiens) (Q12809 whole entry, looked up): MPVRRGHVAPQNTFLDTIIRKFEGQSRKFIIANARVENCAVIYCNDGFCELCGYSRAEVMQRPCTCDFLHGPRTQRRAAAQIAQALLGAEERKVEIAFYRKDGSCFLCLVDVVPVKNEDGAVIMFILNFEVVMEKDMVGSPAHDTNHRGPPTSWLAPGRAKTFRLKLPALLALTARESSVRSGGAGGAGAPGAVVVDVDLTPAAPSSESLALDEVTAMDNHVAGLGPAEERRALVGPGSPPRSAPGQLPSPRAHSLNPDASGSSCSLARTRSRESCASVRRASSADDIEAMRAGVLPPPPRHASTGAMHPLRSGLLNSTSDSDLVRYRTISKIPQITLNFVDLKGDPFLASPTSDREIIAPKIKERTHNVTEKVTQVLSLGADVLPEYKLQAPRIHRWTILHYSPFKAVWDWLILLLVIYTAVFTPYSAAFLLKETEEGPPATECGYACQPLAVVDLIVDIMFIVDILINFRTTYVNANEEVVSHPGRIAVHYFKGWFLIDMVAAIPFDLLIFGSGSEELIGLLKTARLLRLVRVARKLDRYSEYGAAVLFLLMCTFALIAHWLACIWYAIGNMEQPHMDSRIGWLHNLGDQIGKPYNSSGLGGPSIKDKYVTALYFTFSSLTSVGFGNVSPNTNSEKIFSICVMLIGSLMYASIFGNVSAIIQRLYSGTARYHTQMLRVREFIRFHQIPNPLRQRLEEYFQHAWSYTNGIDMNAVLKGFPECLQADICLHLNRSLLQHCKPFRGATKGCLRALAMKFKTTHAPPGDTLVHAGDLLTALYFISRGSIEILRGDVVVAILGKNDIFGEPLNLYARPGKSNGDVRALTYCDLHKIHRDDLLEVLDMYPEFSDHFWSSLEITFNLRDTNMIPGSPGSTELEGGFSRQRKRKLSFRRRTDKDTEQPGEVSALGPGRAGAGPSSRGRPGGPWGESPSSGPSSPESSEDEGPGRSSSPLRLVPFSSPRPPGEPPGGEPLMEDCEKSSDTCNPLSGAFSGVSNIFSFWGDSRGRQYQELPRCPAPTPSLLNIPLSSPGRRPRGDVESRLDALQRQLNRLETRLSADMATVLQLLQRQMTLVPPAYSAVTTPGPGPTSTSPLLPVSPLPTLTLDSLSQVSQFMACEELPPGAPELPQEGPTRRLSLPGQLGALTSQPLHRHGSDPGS
# Chain of Cytochrome P450 3A4 (Homo sapiens) (P08684 whole entry, looked up): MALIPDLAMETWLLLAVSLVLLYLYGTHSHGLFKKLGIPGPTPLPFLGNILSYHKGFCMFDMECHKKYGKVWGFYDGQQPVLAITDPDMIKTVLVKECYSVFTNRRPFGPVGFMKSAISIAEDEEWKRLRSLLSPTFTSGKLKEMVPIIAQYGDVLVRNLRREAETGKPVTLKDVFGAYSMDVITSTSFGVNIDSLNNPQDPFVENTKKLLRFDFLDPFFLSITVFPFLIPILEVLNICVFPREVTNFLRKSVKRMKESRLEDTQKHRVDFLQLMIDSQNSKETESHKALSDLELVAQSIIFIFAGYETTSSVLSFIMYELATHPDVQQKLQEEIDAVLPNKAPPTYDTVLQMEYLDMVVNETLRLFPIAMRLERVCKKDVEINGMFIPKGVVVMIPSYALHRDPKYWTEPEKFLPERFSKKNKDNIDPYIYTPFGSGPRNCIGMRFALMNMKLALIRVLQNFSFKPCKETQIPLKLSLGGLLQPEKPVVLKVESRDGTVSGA
smiles,measurement,setting,value
O=C(O)c1cc(C(=O)O)cc(C(=O)O)c1,Potency,[1],inactive
same,outcome,[2],inactive
same,Potency,[3],inactive
same,outcome,[4],inactive
same,Potency,[5],inactive
same,Potency,[6],inactive
same,Potency,[7],inactive
same,Potency,[8],inactive
same,Potency,[9],inactive
C=COC(=O)C(C)(CC)CCC(C)C (stereo unspecified),Potency,[1],inactive
same,outcome,[2],inactive
same,Potency,[3],inactive
same,outcome,[4],inactive
same,Potency,[5],inactive
same,Potency,[6],inactive
same,Potency,[7],inactive
same,Potency,[8],inactive
same,Potency,[9],inactive
O=S(=O)(O)c1cc(O)c(O)c(S(=O)(=O)O)c1,Potency,[1],inactive
same,outcome,[2],inactive
same,Potency,[3],inactive
same,outcome,[4],inactive
same,Potency,[5],inactive
same,Potency,[6],inactive
same,Potency,[7],inactive
same,Potency,[8],inactive
same,Potency,[9],inactive
same,Potency,[10],inactive
CC(C)(C#N)Nc1nc(Cl)nc(NC2CC2)n1,Potency,[1],inactive
same,outcome,[2],inactive
same,Potency,[3],inactive
same,outcome,[4],inactive
same,Potency,[5],inactive
same,Potency,[6],27.3 µM (active)
same,Potency,[7],inactive
same,Potency,[8],39.9 µM (active)
same,Potency,[9],inactive
same,Potency,[10],20 µM (active)
c1ccc(CCc2ccccc2)cc1,Potency,[1],inactive
same,outcome,[2],inactive
same,Potency,[3],inactive
same,outcome,[4],inactive
same,Potency,[5],inactive
same,Potency,[6],inactive
same,Potency,[11],inactive
same,Potency,[7],inactive
same,Potency,[8],inactive
same,Potency,[9],inactive
same,Potency,[10],inactive
CCOC(=O)C1=NOC(c2ccccc2)(c2ccccc2)C1,Potency,[1],inactive
same,outcome,[2],inactive
same,Potency,[3],inactive
same,outcome,[4],inactive
same,Potency,[5],inactive
same,Potency,[6],68.6 µM (active)
same,Potency,[11],20 µM (active)
same,Potency,[7],7.1 µM (active)
same,Potency,[10],inactive
CCCCCC(=O)OCCc1ccccc1,Potency,[1],inactive
same,outcome,[2],inactive
same,Potency,[3],inactive
same,outcome,[4],inactive
same,Potency,[5],inactive
same,Potency,[6],inactive
same,Potency,[9],inactive
same,Potency,[10],inactive
COc1c(N2CCNC(C)C2)c(F)cc2c(=O)c(C(=O)O)cn(C3CC3)c12 (stereo unspecified),Potency,[1],inactive
same,outcome,[2],inactive
same,Potency,[3],inactive
same,outcome,[4],inactive
same,Potency,[5],inactive
same,Potency,[6],inactive
same,Potency,[11],inactive
same,Potency,[7],inactive
same,Potency,[8],inactive
same,Potency,[9],inactive
same,Potency,[10],inactive
CNCC(O)c1ccc(O)c(O)c1 (stereo unspecified),Potency,[1],inactive
same,outcome,[2],inactive
same,Potency,[3],inactive
same,outcome,[4],inactive
same,Potency,[5],inactive
same,Potency,[6],inactive
same,Potency,[9],inactive
CCCC(=O)O[C@]1(C(=O)CC)CC[C@H]2[C@@H]3CCC4=CC(=O)CC[C@]4(C)[C@H]3[C@@H](O)C[C@@]21C,Potency,[1],inactive
same,outcome,[2],inactive
same,Potency,[3],inactive
same,outcome,[4],inactive
same,Potency,[5],inactive
same,Potency,[6],3.76 µM (active)
same,Potency,[7],15.5 µM (active)
same,Potency,[8],inactive
same,Potency,[9],inactive
Cc1ccc(C(=O)c2ccccc2)cc1,Potency,[1],inactive
same,outcome,[2],inactive
same,Potency,[3],inactive
same,outcome,[4],inactive
same,Potency,[5],inactive
same,Potency,[6],inactive
same,Potency,[11],10 µM (active)
same,Potency,[7],31.7 µM (active)
same,Potency,[8],31.7 µM (active)
same,Potency,[10],inactive
CCOC(=O)C(=O)CCCCCCl,Potency,[1],inactive
same,outcome,[2],inactive
same,Potency,[3],inactive
same,outcome,[4],inactive
same,Potency,[5],inactive
same,Potency,[6],inactive
same,Potency,[11],17.4 µM (active)
same,Potency,[9],inactive
same,Potency,[10],inactive
O=Cc1cccc(Br)c1,Potency,[1],inactive
same,outcome,[2],inactive
same,Potency,[3],inactive
same,outcome,[4],inactive
same,Potency,[5],inactive
same,Potency,[6],inactive
same,Potency,[11],18.3 µM (active)
same,Potency,[7],40.9 µM (active)
same,Potency,[8],16.3 µM (active)
same,Potency,[9],inactive
same,Potency,[10],81.7 µM (active)
NC(N)=NCCN1CCCCCCC1,"activity change, negative = cytotoxicity",[1],-0.749% [at 0.349 µM]
same,caspase activation,[2],-1.67% [at 0.349 µM]
same,"activity change, negative = cytotoxicity",[3],-1.24% [at 0.349 µM]
same,caspase-3/7 activation,[4],-0.223% [at 0.349 µM]
same,"activity change, negative = cytotoxicity",[5],-1.53% [at 0.349 µM]
same,max activation,[12],-2.81%
CC1=NS(=O)(=O)c2cc(Cl)ccc2N1,Potency,[1],inactive
same,outcome,[2],inactive
same,Potency,[3],inactive
same,outcome,[4],inactive
same,Potency,[5],inactive
same,Potency,[6],inactive
same,Potency,[11],inactive
same,Potency,[7],inactive
same,Potency,[8],15.5 µM (active)
same,Potency,[9],inactive
same,Potency,[10],inactive
CCCO[Si](OCCC)(OCCC)OCCC,Potency,[1],inactive
same,outcome,[2],inactive
same,Potency,[3],inactive
same,outcome,[4],inactive
same,Potency,[5],inactive
same,Potency,[6],inactive
same,Potency,[11],inactive
same,Potency,[7],inactive
same,Potency,[9],inactive
same,Potency,[10],inactive
CC(C)C1CCC(O)CC1 (stereo unspecified),Potency,[1],inactive
same,outcome,[2],inactive
same,Potency,[3],inactive
same,outcome,[4],inactive
same,Potency,[5],inactive
same,Potency,[6],inactive
same,Potency,[11],inactive
same,Potency,[7],inactive
same,Potency,[8],inactive
same,Potency,[9],inactive
same,Potency,[10],inactive
Cc1coc2ccccc2c1=O,Potency,[1],inactive
same,outcome,[2],inactive
same,Potency,[3],inactive
same,outcome,[4],inactive
same,Potency,[5],inactive
same,Potency,[6],inactive
same,Potency,[11],inactive
same,Potency,[7],inactive
same,Potency,[8],15.5 µM (active)
same,Potency,[9],inactive
same,Potency,[10],inactive
NS(=O)(=O)Cc1noc2ccccc12,Potency,[1],inactive
same,outcome,[2],inactive
same,Potency,[3],inactive
same,outcome,[4],inactive
same,Potency,[5],inactive
same,max activation,[12],-2.52%
same,Potency,[11],inactive
same,Potency,[8],inactive
same,Potency,[9],inactive
NC(=O)NC1N=C([O][Al])NC1=O (stereo unspecified),Potency,[1],inactive
same,outcome,[2],inactive
same,Potency,[3],inactive
same,outcome,[4],inactive
same,Potency,[5],inactive
same,Potency,[6],inactive
same,Potency,[11],inactive
same,Potency,[7],inactive
same,Potency,[9],inactive
CCCCCCCC1CCCC1=O (stereo unspecified),Potency,[1],inactive
same,outcome,[2],inactive
same,Potency,[3],inactive
same,outcome,[4],inactive
same,Potency,[5],inactive
same,Potency,[6],inactive
same,Potency,[11],39.9 µM (active)
same,Potency,[8],inactive
same,Potency,[9],inactive
CN1CCN(c2cc3c(nn2)Oc2ccccc2N3C)CC1,"activity change, negative = cytotoxicity",[1],8.08% [at 19 µM]
same,caspase activation,[2],-12.1% [at 19 µM]
same,"activity change, negative = cytotoxicity",[3],3.04% [at 19 µM]
same,caspase-3/7 activation,[4],-3.65% [at 19 µM]
same,"activity change, negative = cytotoxicity",[5],-0.441% [at 19 µM]
same,max activation,[12],8.97%
same,Potency,[13],inactive
same,Potency,[11],inactive
same,"activity change, negative = inhibition",[7],2.38% [at 23.6 µM]
same,Potency,[8],inactive
same,"activity change, negative = inhibition",[9],0.457% [at 15.8 µM]
same,"activity change, negative = inhibition",[10],7.5% [at 23.6 µM]
CCCCCCCCN1CCCC1=O,Potency,[1],inactive
same,outcome,[2],inactive
same,Potency,[3],inactive
same,outcome,[4],inactive
same,Potency,[5],inactive
same,Potency,[6],24.3 µM (active)
same,Potency,[11],10 µM (active)
same,Potency,[8],39.9 µM (active)
same,Potency,[9],inactive
same,Potency,[10],inactive

# Source: PubChem BioAssay (Tox21)
